An excerpt weighted towards active compounds, which were near 1.8% of everything screened.
MazEF act: MazEF (E. coli) toxin RNase activation; FAM/BHQ RNA-DNA oligo cleavage fluorescence, 5 h; activation, % at 20 µM; 0.32% of 350,000 active; AID 504720; P0AE70; in the data active = activation above about 50%
DUSP3 inh: DUSP3 (human) phosphatase inhibition. recombinant VHR phosphatase, pNPP absorbance. inhibition, % at 13.3 µM. 0.52% of 290,000 active. AID 1654; in the data active = inhibition above about 50%
PrPC surface inh: reduces human prion protein on the cell surface; P04156; cell surface PrPC, TR-FRET read-out; inhibition, % at 13.8 µM; 0.43% of 370,000 active; AID 720596; in the data active = inhibition above about 24%
Vc quorum ag: induces V. cholerae light production without autoinducers; 0.16% of 350,000 active; V. cholerae BH1578 lux reporter, luminescence, 6 h; activation, % at 18.7 µM; in the data active = activation mostly above about 9.7%, no sharp cut-off
Y pestis TopoI: Y. pestis Topo-I inhibition via cleavage products. AID 504884. 0.064% of 360,000 active. Y. pestis Topo-I cleavage product accumulation, plate reader. activity, % at 10 µM; in the data active = activity above about 50%, passing the limit was not always enough
CCHF vOTU inh: CCHFV vOTU protease inhibition; Pep-AMC fluorescence; inhibition, % at 11.5 µM; 0.55% of 370,000 active; in the data active = inhibition above about 30%
PrPC confirm: cell surface PrPC inhibition, TR-FRET confirmation; 65% of 1,500 active; inhibition, % at 13.8 µM; AID 743200; shares compounds with PrPC surface inh; cell surface PrPC level; in the data active = inhibition above about 25%
LD9 cytotox: kills or reduces viability of LD9 cells in PrPc counter-screen; shares compounds with PrPC surface inh; LD9 cells cytotoxicity, luminescence viability; inhibition, % at 13.8 µM; 29% of 1,500 active; AID 743201; in the data active = inhibition above about 9.5%
A number is an active result.

How did Cc1ccc(CSc2nnc(-c3cccs3)o2)cc1C do in these assays?
PrPC surface inh: inactive; CCHF vOTU inh: inactive

How did NNC(=O)C(=O)Nc1ccc(O)cc1 do in these assays?
MazEF act: inactive; DUSP3 inh: inactive; PrPC surface inh: 31.0; Vc quorum ag: inactive; Y pestis TopoI: inactive; CCHF vOTU inh: inactive; PrPC confirm: inactive; LD9 cytotox: inactive

How did Cc1n[nH]c(=S)c2nn(-c3cccc(Cl)c3)c(C)c12 do in these assays?
DUSP3 inh: inactive; PrPC surface inh: 36; CCHF vOTU inh: inactive; PrPC confirm: 67; LD9 cytotox: inactive

What do the screens show for `O=C(O)Cc1ccc(C(=O)c2ccccc2)s1`?
MazEF act: inactive; DUSP3 inh: inactive; PrPC surface inh: inactive; Vc quorum ag: inactive; Y pestis TopoI: inactive; CCHF vOTU inh: inactive

How did Cc1nonc1C(=O)N1CCCC(Nc2ccc(C(C)C)cc2)C1 (centres undefined) do in these assays?
MazEF act: inactive; DUSP3 inh: inactive; PrPC surface inh: inactive; Vc quorum ag: inactive; Y pestis TopoI: inactive; CCHF vOTU inh: inactive

Results for C(=Cc1c[nH]c2ccccc12)c1ccc2ccccc2n1 ?
MazEF act: inactive; PrPC surface inh: inactive; Vc quorum ag: inactive; Y pestis TopoI: inactive; CCHF vOTU inh: inactive

Results for O=C1NNC(c2ccccc2)=N/C1=C\c1ccco1 ?
MazEF act: inactive; DUSP3 inh: inactive; PrPC surface inh: inactive; Vc quorum ag: inactive; Y pestis TopoI: inactive; CCHF vOTU inh: inactive

How did O=C(c1cc(COc2ccc3ncccc3c2)on1)N1CCCC1 do in these assays?
MazEF act: inactive; DUSP3 inh: inactive; PrPC surface inh: 42.4; Vc quorum ag: inactive; Y pestis TopoI: inactive; CCHF vOTU inh: inactive; PrPC confirm: 42.4; LD9 cytotox: inactive

What do the screens show for `CCCNC(=O)c1ccc2c(=O)c(O)c(-c3ccc(Cl)c([N+](=O)[O-])c3)[nH]c2c1`?
MazEF act: inactive; DUSP3 inh: inactive; PrPC surface inh: inactive; Vc quorum ag: inactive; Y pestis TopoI: inactive; CCHF vOTU inh: inactive

How did N#Cc1c(-c2ccco2)nc(SCC(=O)Nc2cccc(Cl)c2)[nH]c1=O do in these assays?
MazEF act: inactive; DUSP3 inh: inactive; PrPC surface inh: 77.7; Vc quorum ag: inactive; Y pestis TopoI: inactive; CCHF vOTU inh: inactive; PrPC confirm: 112.9; LD9 cytotox: inactive

How did CCSC1=N/C(=C\c2ccc3c(c2)OCO3)C(=O)S1 do in these assays?
MazEF act: inactive; DUSP3 inh: inactive; PrPC surface inh: inactive; Vc quorum ag: inactive; Y pestis TopoI: inactive; CCHF vOTU inh: inactive

What do the screens show for `COc1cc(NC(=S)NC(C)(C)C)c(OC)cc1Cl`?
MazEF act: inactive; DUSP3 inh: inactive; PrPC surface inh: 24.6; Vc quorum ag: inactive; Y pestis TopoI: inactive; CCHF vOTU inh: inactive; PrPC confirm: inactive; LD9 cytotox: inactive

What do the screens show for `O=C(NCCc1cn2ccccc2n1)c1cc(COc2ccc3ncccc3c2)on1`?
MazEF act: inactive; DUSP3 inh: inactive; PrPC surface inh: 25.1; Vc quorum ag: inactive; Y pestis TopoI: inactive; CCHF vOTU inh: inactive; PrPC confirm: 40.5; LD9 cytotox: 48.7

What do the screens show for `COc1ccc(OC)c(-c2csc(NC(=O)Cn3[nH]c(=O)c4ccccc4c3=O)n2)c1`?
MazEF act: inactive; DUSP3 inh: inactive; PrPC surface inh: 27; Vc quorum ag: inactive; Y pestis TopoI: inactive; CCHF vOTU inh: inactive; PrPC confirm: 25; LD9 cytotox: 38

Results for NC(=O)c1ccc2c(=O)c(O)c(-c3cc(Cl)c(N)c(Cl)c3)[nH]c2c1 ?
MazEF act: inactive; DUSP3 inh: inactive; PrPC surface inh: 28.8; Vc quorum ag: inactive; Y pestis TopoI: inactive; CCHF vOTU inh: inactive; PrPC confirm: inactive; LD9 cytotox: inactive

How did CCCCNC(=O)C[C@H]1C[C@@]2(C(=O)OC)C(=C[C@H](C(C)(C)C)O[C@@H]2C)N(Cc2ccc(Cl)cc2Cl)C1=O do in these assays?
PrPC surface inh: inactive; CCHF vOTU inh: inactive

What do the screens show for `CC(=O)OC(C)(C)/C=C/C(=O)C(C)(O)C1[C@H](O)C[C@@]2(C)C3CC=C4C(CC[C@@H](O)C4(C)C)[C@]3(CO)C(=O)C[C@]12C` (some centres undefined)?
MazEF act: inactive; DUSP3 inh: inactive; PrPC surface inh: 30; Vc quorum ag: inactive; Y pestis TopoI: inactive; CCHF vOTU inh: inactive; PrPC confirm: 33; LD9 cytotox: inactive

What do the screens show for `CC(SCc1ccc(C(=O)O)o1)c1ccc(C(=O)O)o1` (centres undefined)?
MazEF act: inactive; DUSP3 inh: inactive; PrPC surface inh: inactive; Vc quorum ag: inactive; Y pestis TopoI: inactive; CCHF vOTU inh: inactive

Results for Cc1nn(C)cc1/C=N/NC(=O)c1ccco1 ?
MazEF act: inactive; DUSP3 inh: inactive; PrPC surface inh: inactive; Vc quorum ag: inactive; Y pestis TopoI: inactive; CCHF vOTU inh: inactive

How did C=CC(=O)N1C/C(=C/c2ccc(F)cc2)C(=O)/C(=C\c2ccc(F)cc2)C1 do in these assays?
MazEF act: inactive; PrPC surface inh: 41.2; Y pestis TopoI: inactive; CCHF vOTU inh: inactive; PrPC confirm: inactive; LD9 cytotox: 75.0

How did C[C@@H]1[C@@H](c2ccccc2)c2cc3ccccc3nc2C(=O)C[C@@H]1C(=O)N1CCCC1 do in these assays?
PrPC surface inh: inactive; CCHF vOTU inh: inactive

What do the screens show for `COc1cc(OC)cc(C(=O)/C=C2\Sc3ccccc3N2C)c1`?
MazEF act: inactive; DUSP3 inh: inactive; PrPC surface inh: inactive; Vc quorum ag: inactive; Y pestis TopoI: inactive; CCHF vOTU inh: inactive

What do the screens show for `O=C(c1ccc(C(F)(F)F)cc1)C1CCCN(Cc2ccncc2)C1` (centres undefined)?
MazEF act: inactive; DUSP3 inh: inactive; PrPC surface inh: 28.5; Vc quorum ag: inactive; Y pestis TopoI: inactive; CCHF vOTU inh: inactive; PrPC confirm: inactive; LD9 cytotox: 11.5

What do the screens show for `Cc1ccccc1C(=O)Oc1cc(N)n(S(C)(=O)=O)n1`?
MazEF act: inactive; DUSP3 inh: inactive; PrPC surface inh: inactive; Vc quorum ag: inactive; Y pestis TopoI: inactive; CCHF vOTU inh: inactive

How did COc1ccc(NC(=O)c2cc(S(=O)(=O)N(C)C)ccc2N2CCCC2)cc1Cl do in these assays?
MazEF act: inactive; DUSP3 inh: inactive; PrPC surface inh: 24; Vc quorum ag: inactive; Y pestis TopoI: inactive; CCHF vOTU inh: inactive; PrPC confirm: inactive; LD9 cytotox: inactive

How did CCc1c(C)nc2c(Br)cccc2c1SCCC#N do in these assays?
MazEF act: inactive; DUSP3 inh: inactive; PrPC surface inh: 64; Vc quorum ag: inactive; Y pestis TopoI: inactive; CCHF vOTU inh: inactive; PrPC confirm: 90; LD9 cytotox: inactive

Screening results (PubChem BioAssay)
